Rows were chosen to be rich in hits. Some 4.5% of all compounds tested hit in one or more screens of this group.
Rpn11 inh: Rpn11 (PSMD14) deubiquitinase inhibitors, primary screen, biochemical, fluorescence polarization, uHTS. 26S proteasome non-ATPase regulatory subunit 14 (Homo sapiens), O00487. human 26S proteasome, Ub4-pepOG fluorescence polarization; 20S core pre-blocked with epoxomicin. inhibition, % at 20 µM. 0.59% of 360,000 active. AID 588493, 2011;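 active = inhibition at 20 µM, scaled to each plate's controls, above about 33%, limit read from the data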
TPT1 inh: Candida albicans TPT1 enzyme inhibitors, primary screen, biochemical, fluorescence polarization; tRNA 2'-phosphotransferase TPT1 (Candida albicans SC5314); AID 1962, 2009; recombinant caTPT1, FP RNA substrate dephosphorylation; inhibition, % at 5 µM; 0.81% of 300,000 active;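 active = inhibition above the mean of all tested compounds plus 3 SD, set per screening campaign, cut at about 24% in these data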;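 also: plate controls were DMSO alone for no effect and ferristatin control at 100 nM for full effect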
EBNA-1 inh: EBNA-1 DNA-binding inhibitors, primary screen, biochemical, fluorescence polarization | inhibition, % at 14.8 µM | 0.34% of 300,000 active; in the data active = inhibition above about 28%
ZTA DNA inh: ZTA (EBV) inhibition in EBNA-1 counter-screen; P03206; ZTA-DNA binding, fluorescence polarization; inhibition, % at 11 µM; 0.15% of 320,000 active; AID 2234; in the data active = inhibition above about 33%
Target sequence (P03206 whole entry, looked up): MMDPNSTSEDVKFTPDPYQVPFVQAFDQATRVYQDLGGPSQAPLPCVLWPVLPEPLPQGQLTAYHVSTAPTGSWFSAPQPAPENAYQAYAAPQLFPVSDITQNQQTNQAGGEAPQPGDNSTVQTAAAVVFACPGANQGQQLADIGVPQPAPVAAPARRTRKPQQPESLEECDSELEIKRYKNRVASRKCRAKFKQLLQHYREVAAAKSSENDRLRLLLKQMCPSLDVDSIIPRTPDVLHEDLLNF
dFosB activator: activators of delta FosB homodimer, primary screen, biochemical, fluorescence polarization, TAMRA-CDK5 oligo, single point; purified delta FosB; percent of positive-control signal above neutral wells; 0.99% of 340,000 active; activation, % at 25 µM; Protein FosB (Mus musculus), P13346;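 active = mean activation above about 17%, with every replicate also reaching it, limit read from the data, passing the limit was not always enough; inconclusive = only one of the two conditions met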
Target sequence (P13346 whole entry, looked up): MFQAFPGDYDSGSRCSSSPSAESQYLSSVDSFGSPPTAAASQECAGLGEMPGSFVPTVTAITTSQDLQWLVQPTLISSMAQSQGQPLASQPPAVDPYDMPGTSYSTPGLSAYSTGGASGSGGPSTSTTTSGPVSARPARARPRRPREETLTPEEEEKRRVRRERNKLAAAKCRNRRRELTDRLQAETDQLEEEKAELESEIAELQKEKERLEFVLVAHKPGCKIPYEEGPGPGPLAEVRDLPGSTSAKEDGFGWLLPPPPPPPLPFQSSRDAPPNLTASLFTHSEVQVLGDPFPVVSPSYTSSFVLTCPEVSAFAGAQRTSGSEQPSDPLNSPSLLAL
GRIN3A LBD mod: binders of NR3A ligand-binding domain, primary screen, biophysical, differential scanning fluorimetry, uHTS. Glutamate receptor ionotropic, NMDA 3A (GRIN3A) ligand-binding domain. NR3A LBD differential scanning fluorimetry, Tm shift; 0% = protein alone, 100% = glycine-bound protein. Tm shift relative to glycine control, % at 25 µM. 2.5% of 340,000 active. AID 1259313, 2017;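 active = melting temperature shift of at least 10% of the positive control shift, at one fixed dose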
caTPT1 confirm: Candida albicans TPT1 inhibitors, confirmation, biochemical, fluorescence polarization, triplicate. shares compounds with TPT1 inh. recombinant caTPT1, RNase T1 coupled. inhibition, % at 5 µM. 74% of 2,400 active;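 active = inhibition above the primary screen limit, the mean inhibition of all tested compounds plus 3 SD, cut at about 25% in these data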
RNase T1 inh: RNase T1 inhibitors, counter-screen for TPT1 inhibitor project, biochemical, fluorescence polarization. shares compounds with TPT1 inh. RNase T1 cleavage, 1536-well. inhibition, % at 5 µM. 83% of 2,400 active. AID 2153, 2009;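 active = inhibition above the solvent-only control well mean plus 3 SD, limit set per screening run, cut at about 23% in these data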;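 also: plate controls were DMSO wells with enzyme for no effect and wells without RNase T1 for full effect; inhibitors block cleavage so intact labeled substrate keeps polarization high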
The depositor's hits bear a star; ? = inconclusive; . = no result given.

SMILES | Rpn11 inh | TPT1 inh | EBNA-1 inh | ZTA DNA inh | dFosB activator | GRIN3A LBD mod | caTPT1 confirm | RNase T1 inh
Cc1ccc2c(CSc3nc4ccccc4c(=O)n3CCCO)cc(=O)oc2c1C | 6 | 32* | 6 | 20 | -13 | -11 | 5 | 9
COc1ccc(O)c(C(=O)c2coc(=N)c(C(=O)Nc3ccc(SC(F)F)cc3)c2)c1 | . | 63* | 2 | -5 | -12 | -4 | 75* | 78*
O=C(Cc1ccccc1)Nn1c(O)c(/C=C2\C=Nc3ccccc32)sc1=S | 36 | 139* | 10 | 2 | 16 | 26* | 94* | 105*
Cc1ccc(NC(=O)N2CCCCC2)cc1[N+](=O)[O-] | -12 | -1 | 1 | 6 | -3 | -10 | . | .
Clc1ccc(OCCn2ccnc2)cc1Cl | 6 | 60* | -3 | -3 | -18 | 1 | 6 | 8
O=C(CCNS(=O)(=O)c1ccccc1)OCC(=O)c1ccc(Cl)cc1 | 0 | 0 | 1 | 18 | 1 | 2 | . | .
CN1C(=O)C(N=Nc2ccccc2C(=O)O)N(C)C1=S (stereo unspecified) | 21 | 41* | 6 | 11 | -4 | 5 | 41* | 61*
Cc1cc(NC(=O)/C=C/c2cccc(F)c2)n(-c2nc3ccccc3[nH]2)n1 | 2 | -2 | 14 | -13 | 6 | 5 | . | .
O=C(NC1CCCC1)C(c1ccccn1)N(C(=O)c1csnn1)c1ccccc1Br (stereo unspecified) | 34 | 0 | 9 | 11 | -6 | -1 | . | .
Cc1ccc(N=Nc2[nH]c3ccccc3c2O)cc1 | -25 | 24* | -7 | -12 | -8 | 0 | -8 | 3
CCOc1ccc2oc(C(=O)O)c(C)c2c1 | -4 | 0 | -8 | 9 | 3 | 0 | . | .
COc1ccccc1NC(=O)/C(C#N)=C/c1cc([N+](=O)[O-])ccc1N1CCCC1 | -140 | 38* | 1 | 9 | -5 | 1 | 74* | 85*
CCOc1ccc2oc(C(=O)Nc3cc(C)ccn3)c(C)c2c1 | 6 | -2 | 2 | 6 | -17 | -4 | . | .
O=C(C1=NN(c2ccccc2)C2C(=O)N(c3ccc(Cl)cc3)C(=O)C12)c1ccccc1 (stereo unspecified) | 4 | 33* | -4 | -9 | -4 | -2 | 23 | 35*
C=CCNc1sc(C(=O)c2ccc(Br)s2)c(N)c1C#N | . | 28* | 10 | 13 | -4 | -6 | 38* | 49*
Cc1[nH]c2ccccc2c1/C=C/C(=O)c1ccccc1 | . | 32* | -1 | -4 | -11 | -4 | 63* | 75*
CC(C)(C)NC(=S)N/N=C\c1ccc(-c2ccc([N+](=O)[O-])cc2)o1 | . | 92* | -3 | 4 | . | 5 | 98* | 103*
N#C/C(=C/c1ccc(N2CCCCC2)o1)c1cccc(F)c1 | . | 134* | -1 | -14 | -5 | -4 | 178* | 166*
O=C(CN(CC1CCCO1)C(=O)CCC(=O)Nc1ccccn1)NCC1CCCO1 (stereo unspecified) | -7 | 1 | -8 | 5 | 1 | 1 | . | .
O=C1Nc2ccccc2Oc2cc([N+](=O)[O-])cc(Oc3ccccc3)c21 | . | 27* | -10 | -11 | 2 | -18 | 46* | 59*
O=C(NC(NC(=S)Nc1ccc(Cl)c(Cl)c1)C(Cl)(Cl)Cl)c1ccco1 (stereo unspecified) | 6 | 3 | 9 | 6 | -24 | 9 | . | .
COc1ccc(C(C)(C)C)cc1NC(=O)C1CC(=O)N(C2CCCC2)C1 (stereo unspecified) | -6 | . | . | . | -6 | 3 | . | .
NC(=O)C1CCN(c2ccc3c(c2)S(=O)(=O)c2ccccc2C3=O)CC1 | . | 31* | 5 | 8 | 2 | 0 | 38* | 48*
O=C(O)CNC(=O)CC1S/C(=N/N=C2/NC(=O)CS2)NC1=O (stereo unspecified) | 14 | 26* | -3 | -8 | -2 | 1 | 33* | 46*
CCOc1ccc(S(=O)(=O)NCc2cccnc2)cc1NC(=O)c1ccccc1 | 7 | . | . | . | -3 | 1 | . | .
SMILES | Rpn11 inh | TPT1 inh | EBNA-1 inh | ZTA DNA inh | dFosB activator | GRIN3A LBD mod | caTPT1 confirm | RNase T1 inh
CCOC(=O)NC(c1cccc(Cl)c1)C1CCCCCC1=O (stereo unspecified) | -14 | 3 | 1 | 15 | 0 | -1 | . | .
COc1ccc(/C=C(/NC(=O)c2ccco2)C(=O)N2CCCCCC2)cc1OC | -15 | 0 | -4 | -5 | 1 | 0 | . | .
CCC(CO)[n+]1c(C)cc(/C=C2\Sc3ccccc3N2Cc2ccccc2)cc1C (stereo unspecified) | . | 127* | 1 | 17 | 24* | -1 | 131* | 134*
CCn1cc(C2C3=C(CC(C)(C)CC3=O)N(c3ccccc3)C3=C2C(=O)CC(C)(C)C3)c(C)n1 | -3 | -3 | 2 | -8 | 1 | -2 | . | .
Cc1ccccc1OCC(=O)Nc1ccccc1NC(=O)c1ccco1 | 2 | -1 | -2 | -17 | 1 | -1 | . | .
Cc1n[nH]c(C)c1S(=O)(=O)N1CCC(C(=O)O)CC1 | -4 | -1 | 15 | 9 | -3 | -1 | . | .
CCc1ccc(NC(=O)c2cc3c(C)nc4ccccc4c3o2)cc1 | 5 | 1 | 4 | -5 | -17 | 3 | . | .
CCOc1cc(C2NC(=O)CCC2[N+](=O)[O-])cc(Br)c1OC (stereo unspecified) | -6 | -2 | 2 | 5 | -2 | 0 | . | .
COC(=O)Cn1c(=NC(=O)c2ccc(S(=O)(=O)N3CCc4ccccc4C3)cc2)sc2cc(OC)ccc21 | -7 | 11 | -6 | 10 | -7 | -1 | . | .
COC(=O)[C@H]1C[C@H](C(=O)O)[C@@H](C)C1(C)C | -3 | -1 | 4 | -16 | 4 | -1 | . | .
Cc1ccc(Cl)cc1NC(=O)COC(=O)CC1CC2CCC1C2 (stereo unspecified) | -2 | 1 | 7 | -15 | -4 | -12 | . | .
Nc1nonc1NC(=O)NN=C1CCCCC1 | -7 | -2 | 0 | -1 | -6 | 0 | . | .
CC(C)c1ccc(Nc2nnns2)cc1 | 2 | -1 | 3 | 1 | 7 | 1 | . | .
COc1ccc(C2=C/C(=C/c3cccnc3)C(=O)O2)cc1OC | . | 80* | 0 | -16 | -7 | -43 | 80* | 85*

From PubChem BioAssay
